# Most compounds without a hit are left out; they make up all but 0.86% or so of the library.
# CDC25B CDK2 inh: human CDC25B-CDK2/CyclinA binding inhibition. AID 1259370. HTRF CDC25B-CDK2/CyclinA binding, anti-His/anti-Flag; stronger effect = higher value. P30305+P24941. z-score (test concentration not listed). 94,000 tested, 0.72% active; in the data active means z-score above about 3.2
# TAR Tat displ: HIV-1 TAR-Tat binding disruption; HIV-1 TAR RNA, Tat peptide displacement FRET; stronger effect = higher value; 100,000 tested, 0.6% active; AID 1259389; z-score (test concentration not listed); active means z-score of 3 or more in at least 2 runs
# Numbers without * were called inactive; . = no result shown.
SMILES,CDC25B CDK2 inh,TAR Tat displ
O=C(c1cnc2cc(-c3ccccc3)nn2c1)c1cc(Br)ccc1O,-0.74,-0.18
CC1=NN(c2cccc(C(=O)O)c2)C(=O)C1,-1.1,0.21
COCCCn1nnc2cc(S(=O)(=O)N3CCCCC3C(=O)O)ccc21 (stereo not given),-0.06,1.6
COc1cc(NC(=O)COc2ccc(-n3cnnn3)cc2)c(OC)cc1Cl,-8.2,4.6*
COc1ccc([C@@H]2CC(=O)c3c(O)cc(O)cc3O2)cc1O,.,2.9
Oc1cccc2ccc(CNCc3cccc(Cl)c3)nc12,.,-1.7
COc1ccc2c(c1)Cc1sc(NC(=O)c3ccc(OC)c(OC)c3)nc1-2,19*,-0.93
N#Cc1c(N)nc2c(c1N)C(C(C#N)C#N)c1cc(Br)ccc1O2 (stereo not given),7*,.
CCOC(=O)N1CCc2c(sc3c2c(=O)n(-c2ccc(F)cc2)c(=O)n3C)C1,-1.8,0.63
CNC(=O)c1cc(=O)n(CC(=O)Nc2sc3c(c2C(=O)OC)CCC3)c2ccccc12,.,8.3*
Cc1c(N)ccc2[nH]c(-c3ccc(N)cc3)nc12,-3.1,2.4
O=C(O)c1sccc1S(=O)(=O)Nc1ccccc1N1CCOCC1,19*,.
c1ccc2cc(-c3cc(-c4nc(-c5ccc6c(c5)OCO6)no4)[nH]n3)ccc2c1,.,0.14
N#CC1=C2SCN(C3CCCC3)CN2C(=O)CC1c1ccc(Cl)cc1 (stereo not given),0.82,0.27
CC1CCCC(N2CCC(N3CCN(CCO)CC3)CC2)C1 (stereo not given),-1.2,.
O=C(NCC1COc2ccccc2O1)c1ccc2c(Cl)c3c(nc2c1)CCC3 (stereo not given),-1.6,.
Cn1c(=O)c2c(c3ccccc31)OC(=O)CC2c1ccccc1 (stereo not given),-0.44,-0.31
Cc1ccc(N2CSC3=C(C#N)C(c4ccccc4)CC(=O)N3C2)cc1Cl (stereo not given),5.6*,-5.7
COc1nc2ccc(C)cc2cc1-c1noc(-c2cccnc2)n1,-13,3.6*
O=C1c2ccccc2C(=O)c2c1oc(C(F)(F)F)c2C(=O)c1ccc2ccccc2c1,9.3*,.
CC1CCCC(N(C)C(=O)c2cc(S(=O)(=O)N3CCc4ccccc43)cn2C)C1C (stereo not given),0.55,1.6
O=c1c(Nc2ccccc2)c(-c2ccc(Cl)cc2)c1=O,.,1
Cc1cc(C)n(-c2ccc(Nc3ccccc3)nn2)n1,-1.4,-0.51
COc1ccc(-c2coc3cc(OCc4ccc(Br)cc4)cc(O)c3c2=O)cc1OC,-0.86,-0.9
COc1cc(OC)c(Nc2ncnc3sc(C(=O)O)c(C)c23)cc1Cl,.,4.2*
SMILES,CDC25B CDK2 inh,TAR Tat displ
CC(C)c1ccc([C@@H]2Nc3ccc(C(=O)O)cc3[C@@H]3C=CC[C@@H]32)cc1,-0.19,.
CCc1ccc(S(=O)(=O)Nc2cc(Br)c(O)c3ccccc23)cc1,18*,.
N#CC1=C2SCN(C3CCCC3)CN2C(=O)CC1c1cccs1 (stereo not given),5.9*,1.3
Cc1cc(C(=O)O)ccc1-n1c(C)ccc1C,-1.1,.
CCCc1cc(=O)n2[nH]c(-c3ccco3)nc2n1,.,1.3
O=C(CCS(=O)(=O)c1cc2c3c(c1)CCN3C(=O)CC2)NCc1cccs1,.,-0.58
O=c1[nH]c2ccc(S(=O)(=O)N3CCN(c4ccccc4)CC3)cc2[nH]c1=O,-0.51,.
FC(F)(F)c1cccc(-c2ccc(-c3nn4c(-c5ccco5)nnc4s3)o2)c1,1.4,.
COc1ccc(Nc2c3c(nc4ccc(NC(=O)c5ccco5)cc24)CCCC3)cc1OC,2,2.2
Cc1ccccc1-c1noc(C2CCCN(S(=O)(=O)c3ccc(Br)cc3)C2)n1 (stereo not given),.,1.3
COCCOC(=O)C1=C(C)NC2=C(C(=O)CC(C)(C)C2)C1c1ccc(OC)c(Br)c1 (stereo not given),-2.2,1.5
O=C(NCc1ccco1)C1CCN(S(=O)(=O)c2ccc3[nH]c(=O)oc3c2)CC1,.,0
COc1cccc(C2CC(=O)N3CN(c4ccccc4F)CSC3=C2C#N)c1OC (stereo not given),4.2*,-0.9
Cc1ccc(CNc2nc(-c3ccco3)nn2S(=O)(=O)c2ccc(C)cc2)cc1,1.3,-0.08
COCCNC(=O)Nc1ccc2nc(NS(C)(=O)=O)sc2c1,.,0.39
O=C1CCN(c2cc(Nc3ccc(C(=O)O)cc3)c3c4c(onc24)-c2ccccc2C3=O)CC1,14,27*
COc1ccc2c(c1)Cc1sc(NC(=O)c3ccc(Br)cc3)nc1-2,18*,-1.7
Cc1occc1-c1nnc(SCC(=O)c2ccc(Cl)cc2)o1,0.95,-2.3
c1ccc(CN2CCC(Nc3nc4ccccc4c4nc(-c5cccnc5)nn34)CC2)cc1,-0.72,-1.2
Cc1nnc2c(NCCN3CCOCC3)nc3ccccc3n12,-1.8,0.65
O=c1c2c3c(sc2nnn1CCCOc1ccccc1)CCCC3,1,1.5
O=S1(=O)C[C@H](NCc2ccccc2)[C@@H](S(=O)(=O)c2ccccc2)C1,-1.4,-1.2
O=C(c1ccccc1Cl)N(Cc1ccco1)C1CCS(=O)(=O)C1 (stereo not given),-0.95,1.8
C=CCn1c(SCC(N)=O)nc2sc(CC)cc2c1=O,-1,.
N/C(=N\O)c1c(-c2ccccc2)cc(-c2ccc(F)cc2)[nH]c1=O,11*,.
SMILES,CDC25B CDK2 inh,TAR Tat displ
N#CC1=C2SCN(c3ccccc3)CN2C(=O)CC1c1cccc(Br)c1 (stereo not given),6.9*,-3.3
N#CC1=C2SCN(c3cccc(Cl)c3)CN2C(=O)CC1c1ccccc1 (stereo not given),9.2*,-2
Cc1nn(CCCC(=O)NCc2cccs2)c(=O)c2c1sc1ccccc12,-1.3,1.4
Cc1nc2c(c(Nc3ccccc3OC(C)C)n1)CCC2,-1.4,-0.33
O=C(c1ccc(F)cc1F)C1CCN(C(=O)c2cccs2)CC1,-1.6,.
CC(=O)NC1=NN(C(C)=O)C(c2ccc(C)o2)S1 (stereo not given),-2.3,16*
CCOc1ccc(C2C3=C(CCCC3=O)NC3=C2C(=O)c2ccccc23)cc1 (stereo not given),-2.1,-0.77
O=C1c2c(O)cccc2Cc2cccc(O)c21,.,25*
Fc1ccc(N2COc3cc4c(cc3C2)OCO4)cc1Cl,8.6*,.
COc1ccc(CN2CCc3nc(N4CCC(C)CC4)[nH]c(=O)c3C2)cc1OC,-1.2,1.3
N#CC1=C2SCN(Cc3cccnc3)CN2C(=O)CC1c1ccc(F)cc1 (stereo not given),0.53,1.1
COC(=O)C1C(=O)C2=C(CC1C)NC(C)=C(C(=O)OCc1ccc(OC)cc1)C2c1ccc(C)s1 (stereo not given),-0.05,0.58
O=C(/C=C/c1ccc(O)c(O)c1)O[C@H](Cc1ccc(O)c(O)c1)C(=O)O,.,17*
